Data taken from PubChem BioAssay (Tox21).
Records with an inconclusive call do not appear. Calls of active or inactive are those of the source. The call rests on the fitted dose curve; in most records, active means well fitted inhibition curve with a large enough effect in the signal ratio in the repeat runs (not every such curve was filed as active); inconclusive means weak or mixed curves, or effect the other way; inactive means no such curve, though single readings can be large or run the other way; the % refers to the signal ratio.

These compounds were tested against Peroxisome proliferator-activated receptor delta (Homo sapiens) (UniProt Q03181) (assay: qHTS assay to identify small molecule antagonists of the peroxisome proliferator-activated receptor delta (PPARd) signaling pathway (AID 743215;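 further: cells stimulated with agonist L165041 at 300 nM final during compound exposure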)). Conditions: HEK293H PPARd-UAS-bla, beta-lactamase FRET ratio, antagonist, 17 h; series mostly up to 62 µM.
Peroxisome proliferator-activated receptor delta (Homo sapiens), sequence (Q03181 whole entry, looked up): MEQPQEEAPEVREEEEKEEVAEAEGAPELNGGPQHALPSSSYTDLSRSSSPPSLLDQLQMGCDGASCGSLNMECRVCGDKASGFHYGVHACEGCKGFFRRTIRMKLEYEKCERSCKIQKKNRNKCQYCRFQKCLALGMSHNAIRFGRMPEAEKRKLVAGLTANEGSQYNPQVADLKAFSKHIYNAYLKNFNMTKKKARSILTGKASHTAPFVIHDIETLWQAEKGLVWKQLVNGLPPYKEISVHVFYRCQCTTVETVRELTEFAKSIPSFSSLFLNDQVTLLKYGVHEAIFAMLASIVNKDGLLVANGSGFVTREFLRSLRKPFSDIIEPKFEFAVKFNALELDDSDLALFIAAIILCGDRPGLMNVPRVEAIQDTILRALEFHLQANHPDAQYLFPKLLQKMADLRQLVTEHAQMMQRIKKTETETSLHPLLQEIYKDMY
Source text: U.S. Tox21 Program National Center for Advancing Translational Sciences [NCATS] NIH Chemical Genomics Center [NCGC] U.S. Environmental Protection Agency [EPA] National Institutes of Environmental Health Sciences [NIEHS] National Toxicology Program [NTP] U.S. Food and Drug Administration [FDA] Tox21 Assay Overview: The peroxisome proliferator-activated receptors (PPARs) are lipid-activated transcription factors of the nuclear receptor superfamily with three distinct subtypes namely PPAR alpha, PPAR delta (PPARd) and PPAR gamma. All these subtypes heterodimerizes with Retinoid X receptor (RXR) and have different physiological functions. […] To identify the compounds that inhibit PPAR-delta signaling, GeneBLAzer PPAR delta UAS-bla HEK293H cell line (Invitrogen, Carlsbad, CA, USA) containing a beta-lactamase reporter gene under the control of an Upstream Activator Sequence (UAS) was used to screen the Tox21 compound library.
Tox21 Assay Protocol Summary: PPARd-bla cells were dispensed at 3000 cells/5uL/well in 1536-well black wall/clear bottom plates using a Multidrop Combi (Thermo Fisher Scientific, Waltham, MA) dispenser. After the assay plates were incubated at 37 C and 5% CO2 for 5 h, 23 nL of compounds dissolved in DMSO, positive controls or DMSO only was transferred to the assay plate by a Pintool station (Kalypsys, San Diego, CA), followed by addition of 1ul L165041 (300 nM, final concentration in the wells). The assay plates were incubated at 37 C for 17 h, and then 1 uL of LiveBLAzerTM B/G FRET substrate was added using a Bioraptr Flying Reagent Dispenser (FRD) workstation (Beckman Coulter, Indianapolis, IN, USA). The assay plates were incubated at room temperature for 2 h and fluorescence intensity was measured by an Envision plate reader (PerkinElmer, Shelton, CT).
With `COc1ccc(N)cc1` the outcome was “inactive”. For `COP(=O)(OC)C(O)C(Cl)(Cl)Cl` (configuration not stated), the outcome was “inactive”. In the case of `C1CCC(NC2CCCCC2)CC1`, the outcome is reported as “inactive”. For `Oc1ccccc1-c1ccccc1`, the outcome was “inactive”. With `OCCOc1ccccc1` the outcome was “inactive”. With `COCC(=O)N(c1c(C)cccc1C)C(C)C(=O)OC` (configuration not stated) the outcome was “inactive”. With `Nc1ccc(Cl)cc1` the outcome was “inactive”. For `Cc1cc(Cl)ccc1N`, the outcome was “inactive”. `CC(Cl)(Cl)C(=O)O` was tested, and the outcome was “inactive”. For `O=C(O)COc1ccc(Cl)cc1Cl`, the outcome was “inactive”. In the case of `COP(=O)(OC)OC=C(Cl)Cl`, the outcome is reported as “inactive”. `CCCCCCCCCCCCCCCCn1cc[n+](C)c1` was tested, and the outcome was “inactive”. `O=C(O)C(Cl)Cl` was tested, and the outcome was “inactive”. In the case of `CCC(=O)C(CC(C)N(C)C)(c1ccccc1)c1ccccc1` (configuration not stated), the outcome is reported as “inactive”. `C[N+](C)(C)Cc1ccccc1` was tested, and the outcome was “inactive”. With `CCC[N+]1(C)CCCC1` the outcome was “inactive”. For `O=C(O)C(Cl)(Cl)Cl`, the outcome was “inactive”. In the case of `CCCn1cc[n+](C)c1`, the outcome is reported as “inactive”. `O=C(O)CC(O)(CC(=O)O)C(=O)O` was tested, and the outcome was “inactive”. In the case of `CNC`, the outcome is reported as “inactive”. For `O=P1(N(CCCl)CCCl)NCCCO1` (configuration not stated), the outcome was “inactive”. In the case of `CCOP(=S)(OCC)Oc1ccc2c(C)c(Cl)c(=O)oc2c1`, the outcome is reported as “inactive”.
